An excerpt weighted towards active compounds, which were near 18% of everything screened.
PLK1 PBD block: PLK1 (human) polo-box domain binding inhibition. P53350. Plk1 PBD binding of FITC phosphopeptide, fluorescence polarization. Potency, µM, for inactives: max response, negative = inhibition, most hits filed as inhibitors. hit rate 2.8% among 360,000. AID 720504; note: series mostly up to about 57 µM; nearly all actives have a fitted effect of over 65% in size
GCN5L2 inh: blocks human GCN5L2 histone acetyltransferase. Q92830. Potency, µM (titrated, usually from 58.9 µM), for the others: top-dose activity change, negative = inhibition, usual class: inhibitors. hit rate 0.21% among 390,000. GCN5L2 HAT assay, ThioGlo1 CoA-SH fluorescence
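Compounds, pin-transferred from DMSO stocks, meet 20nM GCN5L2 for 15 min before the reaction begins with H3(1-25) peptide (75uM) and acetyl-CoA (70uM). Thiol-reactive ThioGlo1 reports CoA release over 20 min at room temperature.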
TDP1 block: blocks human tyrosyl-DNA phosphodiesterase 1 | Q9NUW8 | recombinant TDP1, AlphaScreen DNA substrate cleavage | Potency, µM (doses to about 130 µM), without a hit: at the top dose activity change, negative = inhibition, hits mostly inhibitors | hit rate 0.28% among 350,000 | AID 485290; note: nearly all actives have a fitted effect of over 40% in size
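Here, a 5' biotin and 3' phosphotyrosine-FITC DNA oligonucleotide reports Tdp1 activity: intact substrate bridges AlphaScreen beads, while cleavage leaves a 3' phosphate and drops signal. All incubations at room temperature.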
TDP1 cell noCPT: qHTS for Inhibitors of human tyrosyl-DNA phosphodiesterase 1 (TDP1): qHTS in cells in absence of CPT; hit rate 15% among 420,000; Potency, µM (titrated, usually from 46.2 µM), for inactives: at the highest dose activity change, negative = growth inhibition, most hits filed as inhibitors; DT40 Tdp1-/- hTDP1 cells, no CPT, ATP luminescence, 48 h; note: nearly all actives have a fitted effect of over 55% in size
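Luminescent ATP content (CellTiter-Glo) served as the growth readout. Knockout chicken DT40 cells expressing human TDP1 were exposed to compounds without camptothecin for a minimum 48 hr at 37 °C.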
VDR inh: inhibitors of human vitamin D receptor. P11473. VDR-SRC2-3 peptide fluorescence polarization, 2 h. Potency, µM, without a hit: max response, negative = inhibition, hits mostly inhibitors. hit rate 0.93% among 400,000. AID 504847
Target sequence (P11473 whole entry, looked up): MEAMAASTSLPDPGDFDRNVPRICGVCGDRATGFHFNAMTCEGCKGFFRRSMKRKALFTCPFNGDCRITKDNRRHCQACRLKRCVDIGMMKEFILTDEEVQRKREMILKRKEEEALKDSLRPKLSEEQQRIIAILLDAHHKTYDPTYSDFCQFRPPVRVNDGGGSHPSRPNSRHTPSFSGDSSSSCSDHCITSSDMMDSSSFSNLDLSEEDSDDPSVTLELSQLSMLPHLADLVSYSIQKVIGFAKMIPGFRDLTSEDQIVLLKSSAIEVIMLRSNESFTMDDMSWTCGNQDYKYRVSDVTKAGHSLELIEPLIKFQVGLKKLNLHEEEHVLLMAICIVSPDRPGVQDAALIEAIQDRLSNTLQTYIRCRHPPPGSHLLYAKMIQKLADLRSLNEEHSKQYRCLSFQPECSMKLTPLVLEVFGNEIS
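Signal is fluorescence polarization, reporting how far test compounds block the interaction of VDR with the SRC2-3 coregulator peptide after a 2 h room-temperature incubation.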
DT40 TDP1 CPT: DT40-hTDP1 cell growth loss with CPT; AID 686979; Potency, µM (doses to about 46.2 µM), without a hit: at the highest dose activity change, negative = growth inhibition, hits mostly inhibitors; hit rate 12% among 420,000; chicken DT40 Tdp1-/-;hTDP1 cells + 20 nM CPT, ATP luminescence, 48 h; note: nearly all actives have a fitted effect of over 55% in size
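Chicken DT40 Tdp1-/- cells complemented with human TDP1, 400 cells/well, exposed to compounds plus 20 nM camptothecin for at least 48 h at 37 C; viability read as ATP content by CellTiter-Glo luminescence.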
TbPYK inh: confirmation of Trypanosoma brucei pyruvate kinase inhibitors | recombinant TbPYK, Kinase-Glo ATP luminescence | AID 720569 | shares compounds with PLK1 PBD block | hit rate 67% among 890 | Potency, µM (titrated, usually from 76.9 µM), without a hit: at the top dose activity change, negative = inhibition, most hits filed as inhibitors; note: nearly all actives have a fitted effect of over 70% in size
TbPYK ADP-Glo: TbPYK inhibition, orthogonal confirmation. shares compounds with PLK1 PBD block. recombinant TbPYK, ADP-Glo luminescence, 60 min. Potency, µM (highest dose often 76.9 µM), for inactives: at the top dose activity change, negative = inhibition, most hits filed as inhibitors. hit rate 62% among 890. AID 720584; note: nearly all actives have a fitted effect of over 75% in size
Starred values were filed as active, the others as inactive; ? = inconclusive; · = no result shown. Calls come from the whole dose curve; as a rule, active = well fitted curve in the direction sought with a large enough effect; inconclusive = small, poorly fitted or top-dose-only effect, or another doubt; inactive = no such curve, though single readings can be large; an effect the other way counts as inactive or inconclusive. % is set by controls: 0 for no effect and ±100 for the full control effect; potency is the fitted concentration of half-maximal effect.

SMILES	PLK1 PBD block	GCN5L2 inh	TDP1 block	TDP1 cell noCPT	VDR inh	DT40 TDP1 CPT	TbPYK inh	TbPYK ADP-Glo
COc1cc(NC(=O)Cn2ccsc2=N)cc(OC)c1	-1%	-2%	-8%	-21%	-4%	?	·	·
C[C@@H]1O[C@@H](O[C@@H]2[C@@H](O)[C@H](OCCc3ccc(O)c(O)c3)O[C@H](CO)[C@H]2OC(=O)/C=C/c2ccc(O)c(O)c2)[C@H](O)[C@H](O)[C@H]1O	0%	-3%	-4%	-1%	-14%	-14%	32µM*	?
COc1ccc(Cl)cc1NC(=O)COC(=O)c1c(-c2ccccc2)noc1C	4%	-11%	-1%	?	-10%	?	·	·
N=c1c2c(ncn1CCN1CCOCC1)Oc1ccc3ccccc3c1C2c1ccccc1 (stereo unspecified)	-7%	-3%	8%	20%	-7%	-10%	·	·
Cc1ccc(S(=O)(=O)NNc2ccccc2)c(C)c1	21µM*	?	2%	18µM*	?	?	16µM*	?
Cc1ccnc(NS(=O)(=O)c2ccc(NC(=O)c3cc(=O)c4ccccc4o3)cc2)n1	?	?	4%	-8%	-19%	-16%	·	·
CC(Oc1ccccc1Cl)C(=O)Nc1ccc(S(=O)(=O)N2CCN(C)CC2)cc1 (stereo unspecified)	19µM*	·	·	?	?	?	?	?
CC1(C)OC(=O)C(=Cc2ccc(-c3ccc(Cl)c(C(=O)O)c3)o2)C(=O)O1	1.7µM*	?	50µM*	15%	?	0%	7.1µM*	18µM*
C=C(C)COc1ccc(-c2[nH]ncc2-c2ccc(OC)cc2)c(O)c1	0%	-9%	·	?	6%	?	·	·
Cn1c(=O)c2c(nc(SCC(=O)O)n2Cc2cc3c(cc2Cl)OCO3)n(C)c1=O	-6%	-4%	8%	0%	-5%	-1%	2µM*	4µM*
CCOc1ccccc1-n1c(=S)sc2c(=O)n(-c3ccc(C)cc3)c(=S)[nH]c21	6.7µM*	-11%	8%	3%	?	?	4.5µM*	6.3µM*
O=S(=O)(NCCC1=CCCCC1)c1cccc(S(=O)(=O)N2CCOCC2)c1	2.7µM*	-4%	-3%	5.8µM*	-27%	5.2µM*	0%	-6%
CCN(CC)c1nn2c(=O)c(C(=O)NCCc3ccc(C)cc3)cnc2s1	·	-8%	2%	?	16%	?	·	·
COc1ccc(C(=O)c2sc3nc(C)cc(-c4cccs4)c3c2N)cc1	?	-14%	5%	?	-2%	?	·	·
O=C(NS(=O)(=O)Nc1ccccn1)c1c[nH]c2ccccc12	-8%	4%	4%	-1%	-2%	7%	·	·
C[C@H](CO)N1C[C@H](C)[C@@H](CN(C)S(=O)(=O)c2ccccc2)Oc2c(cccc2N(C)C)C1=O	-4%	-1%	1%	?	1%	?	·	·
CCN(CC)CCCNC(=O)C1CCN(C(=O)c2oc3cc4sc(N(C)C)nc4cc3c2C)CC1	-17%	-5%	0%	-8%	-9%	-9%	·	·
CCN1CCN(c2nc(C)nc3c2sc(=S)n3C)CC1	3µM*	0%	-5%	-26%	25µM*	-4%	5.6µM*	16µM*
Cc1nn(C(C)C(=O)NC(C)CCc2ccccc2)c(=O)c2cc3occc3n12 (stereo unspecified)	-3%	-1%	2%	-9%	-4%	-25%	·	·
CC1=NN(c2ccccc2)C(=O)C1C(=O)C(=O)Nc1ccc(F)cc1 (stereo unspecified)	-1%	-5%	8%	?	-20%	?	·	·
Cc1ccc(-n2c(SCC(=O)Nc3ccc4c(c3)OCO4)nnc2-c2cccs2)cc1	-5%	1%	3%	-1%	-8%	-18%	1.8µM*	4.5µM*
COC(=O)c1ccc(CCc2cc(O)c(Br)cc2O)cc1	?	·	·	2.3µM*	-6%	2.1µM*	32µM*	35µM*
Nc1nnc(SCc2cn3cc(Cl)ccc3n2)s1	-6%	-5%	0%	-9%	-3%	-8%	·	·
O=C(Nc1ccc(Cl)cc1)C(Cl)C(=O)c1ccccc1 (stereo unspecified)	0.6µM*	-5%	-4%	13µM*	18µM*	9.2µM*	7.9µM*	14µM*
CC(C)Cc1nc2cc(NS(=O)(=O)N(C)C)cc(C(=O)N3CCc4sccc4C3)c2n1C	·	·	·	0%	·	5%	·	·
SMILES	PLK1 PBD block	GCN5L2 inh	TDP1 block	TDP1 cell noCPT	VDR inh	DT40 TDP1 CPT	TbPYK inh	TbPYK ADP-Glo
O=c1[nH]c(/C=C/c2cccnc2)c([N+](=O)[O-])c(=O)[nH]1	-5%	-15%	2%	-18%	-15%	28%	·	·
Cc1ccc(S(=O)(=O)NNC(=O)C2CCN(S(=O)(=O)c3ccc(C)cc3)CC2)cc1	-7%	-3%	1%	-1%	-1%	-10%	4%	-3%
Oc1ccc(/C=N/Nc2nccnc2Cl)c(O)c1	1%	2%	-1%	3.3µM*	-15%	3.3µM*	?	3%
CCSc1nc2c([nH]1)c(=O)n(C)c(=S)n2C	3.4µM*	·	·	-17%	22µM*	-25%	5µM*	10µM*
CCCC(=O)Nc1ccc2nc(SCC(=O)N3CCCC3)sc2c1	-12%	?	3%	?	-5%	-26%	·	·
O=C(O)c1cc(-c2c[nH]c3ccccc23)nc2cc3ccccc3cc12	·	-11%	·	·	·	·	·	·
c1ccc(C[n+]2csc3ccccc32)cc1	3.8µM*	-13%	9%	1µM*	40µM*	1µM*	?	14µM*
NS(=O)(=O)c1ccc(N=Nc2c[nH]c(=O)c(O)c2)cc1	?	-10%	-6%	?	?	?	?	-12%
COc1ccccc1-c1ccc2c(c1)C(C)(Cc1ccc(F)c(Cl)c1)C(=O)N2 (stereo unspecified)	4%	·	·	?	·	?	·	·
CCn1c(C)nc2cc(S(=O)(=O)N3CCCCC3)ccc21	-8%	2%	6%	?	3%	?	·	·

Bioassay records (PubChem BioAssay)
